# PubChem BioAssay AID624387 (National Center for Advancing Translational Sciences (NCATS), 2012)
# The source made the active and inactive calls. Calls come from the whole dose curve; as a rule, active = well fitted curve in the direction sought with a large enough effect; inactive = no such curve, though single readings can be large or run the other way.
# Molecular target: Pyruvate kinase PKM (Homo sapiens) (UniProt P14618)
# Assay: qHTS for Activators of Human Muscle Isoform 2 Pyruvate Kinase: Extended Characterization using M1 for Probe 2
# Conditions: purified hPK-M1, Kinase-Glo ATP luminescence, 1 h; series mostly up to 57.7 µM
# Procedure: Human pyruvate kinase muscle isoform 1 (hPK-M1) enzyme was supplied as a highly purified (>95% pure) preparation from Harvard Medical School and assayed for its ability to generate ATP from ADP using phosphoenolpyruvate (PEP) as a substrate. ATP generation was detected in a coupled reaction by luciferase-mediated luminescence, an ATP-dependent process. Pyruvate kinase substrates, PEP and ADP, were present in the assay at Km and approximately 10-fold below Km respectively. The enzyme was assayed at an intermediate level of activity to screen for both inhibitors and activators. NIH Chemical Genomics Center [NCGC] NIH Molecular Libraries Probe Centers Network [MLPCN] MLPCN Grant: MH085679 Assay Submitter (PI): Matthew G. Vander Heiden, Harvard Medical School
# Three uL of substrate mix (at r.t.) in assay buffer (50 mM Imidazole pH7.2, 50 mM KCl, 7 mM MgCl2, 0.01% Tween 20, 0.05% BSA) was dispensed into white solid bottom 1,536 well microtiter plates so that the final concentrations of substrates in the assay were 0.1 mM ADP and 0.5 mM PEP. 23 nL of compound were delivered by a pin tool and 1 uL of enzyme mix (final concentration of 1 nM) in assay buffer (4 degree Celsius) was added. Plates were incubated at room temperature for 1 hour. Two uL of detection mix (Kinase-Glo, Promega; at 4 degree Celsius protected from light) was added and luminescence read by a ViewLux (Perkin Elmer) at 1 second exposure/plate. Data were normalized to the uninhibited (row 31). Additionally, a no enzyme and 5-fold enzyme control was dispensed in row 32, split equally between the two conditions.
# Pyruvate kinase PKM (Homo sapiens), sequence (P14618 whole entry, looked up, canonical isoform): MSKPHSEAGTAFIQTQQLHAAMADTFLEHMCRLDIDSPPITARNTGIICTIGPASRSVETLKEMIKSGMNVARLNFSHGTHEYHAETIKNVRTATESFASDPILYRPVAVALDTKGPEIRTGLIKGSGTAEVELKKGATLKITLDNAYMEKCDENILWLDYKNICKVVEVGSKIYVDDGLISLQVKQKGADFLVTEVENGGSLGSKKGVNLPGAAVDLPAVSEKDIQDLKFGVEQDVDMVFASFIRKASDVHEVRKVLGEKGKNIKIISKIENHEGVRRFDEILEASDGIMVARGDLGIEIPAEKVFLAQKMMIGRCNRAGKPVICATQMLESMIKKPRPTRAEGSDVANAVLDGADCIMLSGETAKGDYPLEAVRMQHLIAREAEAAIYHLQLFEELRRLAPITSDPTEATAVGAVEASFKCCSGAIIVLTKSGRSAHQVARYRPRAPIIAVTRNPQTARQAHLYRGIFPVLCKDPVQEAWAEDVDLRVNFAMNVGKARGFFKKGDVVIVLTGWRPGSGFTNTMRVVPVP
row,Compound,outcome
1,Cn1c2cc(S(C)=O)sc2c2cnn(Cc3cccc(N)c3)c(=O)c21 (stereo not given),inactive
2,COc1cccc(Cn2ncc3c4sc(S(C)=O)cc4n(C)c3c2=O)c1 (stereo not given),inactive
3,Nc1cccc(S(=O)(=O)N2CCCN(S(=O)(=O)c3ccc4c(c3)OCCO4)CC2)c1,inactive
4,O=S(=O)(c1ccc2c(c1)OCCO2)N1CCN(S(=O)(=O)c2c(F)cccc2F)CC1,inactive
5,Cc1ccc(NS(=O)(=O)c2ccc3c(c2)CCC(=O)N3)cc1C,inactive
